The supplement of paper PMC10849652
Of roughly 7,900 targets only a part is listed; those with a hit were picked by preference. About 0.6% of all pairs of compound and target were hits. A number with no mark means an inactive call.

compound: CC1=C2C(=CC=C1)N=C(N(C2=O)C3=CC=CC=C3C)CN4C=NC5=C(N=CN=C54)N; test: log2 fold change, soluble protein after heating vs DMSO (PISA); higher = thermal stabilisation; K562 cells, 10 uM, 30 min; active = over 0.2 and 3.5 SD of the protein, either way, in both replicates (recomputed)
How it was run: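 Quantification of soluble protein used TMTpro 16plex LC-MS/MS, with channel sums equalised. Samples were the supernatant after 21,000xg for 90 min of pooled aliquots from K562 cells (2×10^6 cells/mL) treated with 10 μM compound for 30 min, heated for 3 min over 48°C-58°C, and extracted in PBS with 0.5% NP-40 at 4°C. Values, from duplicates, describe thermal stability against control samples on a log2 fold-change scale.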

Sequence of UniProt Q8TD22 (Q8TD22 whole entry, looked up): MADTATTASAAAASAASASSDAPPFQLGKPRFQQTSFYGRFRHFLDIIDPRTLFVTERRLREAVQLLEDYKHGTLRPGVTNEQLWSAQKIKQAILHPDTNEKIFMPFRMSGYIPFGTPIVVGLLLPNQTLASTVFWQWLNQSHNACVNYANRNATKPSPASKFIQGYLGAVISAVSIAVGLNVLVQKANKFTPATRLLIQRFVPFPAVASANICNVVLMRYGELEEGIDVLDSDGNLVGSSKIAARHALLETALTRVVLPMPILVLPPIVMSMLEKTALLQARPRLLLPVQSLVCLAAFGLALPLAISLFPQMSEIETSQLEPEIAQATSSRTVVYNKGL
Sequence of UniProt P62070 (P62070 whole entry, looked up): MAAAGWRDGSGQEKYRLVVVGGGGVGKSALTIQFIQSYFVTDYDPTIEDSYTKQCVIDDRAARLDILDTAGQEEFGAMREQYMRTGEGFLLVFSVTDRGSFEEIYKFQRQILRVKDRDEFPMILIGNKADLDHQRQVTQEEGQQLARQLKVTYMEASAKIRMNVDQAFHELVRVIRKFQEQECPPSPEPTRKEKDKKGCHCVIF
Sequence of UniProt Q9UPN6 (Q9UPN6 whole entry, looked up): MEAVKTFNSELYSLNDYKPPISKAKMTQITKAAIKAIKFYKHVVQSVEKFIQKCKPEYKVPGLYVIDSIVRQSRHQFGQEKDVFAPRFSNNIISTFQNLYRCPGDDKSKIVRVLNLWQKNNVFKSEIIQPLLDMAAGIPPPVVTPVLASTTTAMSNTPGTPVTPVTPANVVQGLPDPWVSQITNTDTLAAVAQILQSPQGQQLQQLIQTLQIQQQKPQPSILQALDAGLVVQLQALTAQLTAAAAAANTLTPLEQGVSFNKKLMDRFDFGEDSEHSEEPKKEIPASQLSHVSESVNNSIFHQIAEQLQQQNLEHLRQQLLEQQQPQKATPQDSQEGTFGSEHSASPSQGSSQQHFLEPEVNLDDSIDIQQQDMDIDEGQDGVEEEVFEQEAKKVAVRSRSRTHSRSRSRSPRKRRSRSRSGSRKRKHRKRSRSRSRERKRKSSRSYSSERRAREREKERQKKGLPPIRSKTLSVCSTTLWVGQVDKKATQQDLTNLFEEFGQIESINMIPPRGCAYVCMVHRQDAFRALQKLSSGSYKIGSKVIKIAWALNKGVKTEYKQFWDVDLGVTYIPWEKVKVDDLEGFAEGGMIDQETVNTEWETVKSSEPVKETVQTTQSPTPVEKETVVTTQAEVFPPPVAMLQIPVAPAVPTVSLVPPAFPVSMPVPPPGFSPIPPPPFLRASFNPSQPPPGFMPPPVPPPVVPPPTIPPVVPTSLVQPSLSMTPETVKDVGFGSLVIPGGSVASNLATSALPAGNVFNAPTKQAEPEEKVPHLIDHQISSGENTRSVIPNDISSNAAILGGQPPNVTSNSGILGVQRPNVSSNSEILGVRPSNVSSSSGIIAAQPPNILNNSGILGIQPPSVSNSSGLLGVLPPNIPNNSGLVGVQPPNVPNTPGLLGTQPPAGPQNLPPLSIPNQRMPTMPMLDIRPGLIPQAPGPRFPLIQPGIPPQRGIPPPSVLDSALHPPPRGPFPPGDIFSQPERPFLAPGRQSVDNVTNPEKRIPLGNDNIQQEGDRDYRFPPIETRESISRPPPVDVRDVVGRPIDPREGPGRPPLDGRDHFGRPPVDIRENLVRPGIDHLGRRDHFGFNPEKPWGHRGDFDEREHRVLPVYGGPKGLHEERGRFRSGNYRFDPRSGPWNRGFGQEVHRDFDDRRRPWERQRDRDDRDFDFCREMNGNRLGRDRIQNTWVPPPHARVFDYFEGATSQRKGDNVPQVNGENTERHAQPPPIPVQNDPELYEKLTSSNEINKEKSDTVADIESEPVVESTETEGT
Sequence of UniProt Q96GF1 (Q96GF1 whole entry, looked up): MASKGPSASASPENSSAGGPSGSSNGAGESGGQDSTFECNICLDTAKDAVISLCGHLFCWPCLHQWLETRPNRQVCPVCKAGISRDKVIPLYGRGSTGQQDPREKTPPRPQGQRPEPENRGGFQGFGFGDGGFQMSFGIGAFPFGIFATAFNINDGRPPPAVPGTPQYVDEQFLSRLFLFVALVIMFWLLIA
Sequence of UniProt Q9H4A4 (Q9H4A4 whole entry, looked up): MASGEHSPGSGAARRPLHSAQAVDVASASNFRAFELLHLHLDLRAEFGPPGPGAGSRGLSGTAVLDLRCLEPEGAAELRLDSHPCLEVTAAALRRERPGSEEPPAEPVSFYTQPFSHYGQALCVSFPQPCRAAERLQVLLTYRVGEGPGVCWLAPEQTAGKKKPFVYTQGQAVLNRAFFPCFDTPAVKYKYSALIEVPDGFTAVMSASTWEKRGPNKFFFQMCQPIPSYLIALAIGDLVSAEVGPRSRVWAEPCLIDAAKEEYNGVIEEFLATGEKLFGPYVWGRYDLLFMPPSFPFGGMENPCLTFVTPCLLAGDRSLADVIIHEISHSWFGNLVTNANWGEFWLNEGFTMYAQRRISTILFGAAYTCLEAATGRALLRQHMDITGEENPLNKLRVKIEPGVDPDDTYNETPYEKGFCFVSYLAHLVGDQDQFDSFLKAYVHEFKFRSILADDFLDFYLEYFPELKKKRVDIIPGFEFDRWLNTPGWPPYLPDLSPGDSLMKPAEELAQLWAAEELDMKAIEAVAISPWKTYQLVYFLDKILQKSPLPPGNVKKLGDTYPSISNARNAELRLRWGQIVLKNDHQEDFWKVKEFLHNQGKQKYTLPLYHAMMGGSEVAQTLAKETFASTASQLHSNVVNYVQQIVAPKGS
Sequence of UniProt Q8IXJ6 (Q8IXJ6 whole entry, looked up): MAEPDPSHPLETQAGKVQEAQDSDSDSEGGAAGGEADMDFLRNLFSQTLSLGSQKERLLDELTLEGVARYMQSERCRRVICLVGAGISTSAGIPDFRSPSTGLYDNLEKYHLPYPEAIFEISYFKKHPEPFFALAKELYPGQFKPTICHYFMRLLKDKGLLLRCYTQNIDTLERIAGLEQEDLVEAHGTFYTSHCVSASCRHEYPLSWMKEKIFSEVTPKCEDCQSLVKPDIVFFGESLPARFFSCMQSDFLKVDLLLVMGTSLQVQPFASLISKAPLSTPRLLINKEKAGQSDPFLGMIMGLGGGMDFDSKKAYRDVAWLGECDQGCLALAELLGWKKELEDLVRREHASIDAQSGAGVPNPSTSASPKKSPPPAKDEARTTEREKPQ
Sequence of UniProt Q8WWV3 (Q8WWV3 whole entry, looked up): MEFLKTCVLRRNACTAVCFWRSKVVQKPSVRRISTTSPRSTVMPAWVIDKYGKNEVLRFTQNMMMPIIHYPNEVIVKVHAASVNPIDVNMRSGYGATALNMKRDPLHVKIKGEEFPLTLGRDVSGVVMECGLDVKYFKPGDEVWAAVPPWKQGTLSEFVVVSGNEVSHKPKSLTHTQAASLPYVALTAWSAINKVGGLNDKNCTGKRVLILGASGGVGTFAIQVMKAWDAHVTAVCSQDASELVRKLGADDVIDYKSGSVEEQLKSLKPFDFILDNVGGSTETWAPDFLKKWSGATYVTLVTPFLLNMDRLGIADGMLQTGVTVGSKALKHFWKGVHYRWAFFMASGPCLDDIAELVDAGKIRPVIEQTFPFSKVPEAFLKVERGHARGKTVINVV
Sequence of UniProt Q96EE3 (Q96EE3 whole entry, looked up): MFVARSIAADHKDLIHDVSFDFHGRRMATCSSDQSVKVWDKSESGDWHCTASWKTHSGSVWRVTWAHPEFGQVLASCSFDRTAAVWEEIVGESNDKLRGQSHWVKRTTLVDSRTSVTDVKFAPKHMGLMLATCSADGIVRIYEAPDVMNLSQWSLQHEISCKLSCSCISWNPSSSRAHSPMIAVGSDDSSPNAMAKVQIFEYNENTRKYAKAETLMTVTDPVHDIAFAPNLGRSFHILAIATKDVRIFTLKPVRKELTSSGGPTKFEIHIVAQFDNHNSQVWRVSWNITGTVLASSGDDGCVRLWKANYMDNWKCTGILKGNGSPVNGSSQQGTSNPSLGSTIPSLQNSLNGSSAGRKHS
Sequence of UniProt O00560 (O00560 whole entry, looked up): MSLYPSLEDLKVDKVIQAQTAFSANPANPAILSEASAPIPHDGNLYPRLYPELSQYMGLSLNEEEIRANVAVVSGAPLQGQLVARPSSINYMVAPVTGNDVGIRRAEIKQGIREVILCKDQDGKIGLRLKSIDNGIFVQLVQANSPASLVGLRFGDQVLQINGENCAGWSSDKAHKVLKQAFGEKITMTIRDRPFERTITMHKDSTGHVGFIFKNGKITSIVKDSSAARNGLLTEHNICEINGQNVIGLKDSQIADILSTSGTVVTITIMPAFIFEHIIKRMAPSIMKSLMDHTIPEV
Sequence of UniProt O00767 (O00767 whole entry, looked up): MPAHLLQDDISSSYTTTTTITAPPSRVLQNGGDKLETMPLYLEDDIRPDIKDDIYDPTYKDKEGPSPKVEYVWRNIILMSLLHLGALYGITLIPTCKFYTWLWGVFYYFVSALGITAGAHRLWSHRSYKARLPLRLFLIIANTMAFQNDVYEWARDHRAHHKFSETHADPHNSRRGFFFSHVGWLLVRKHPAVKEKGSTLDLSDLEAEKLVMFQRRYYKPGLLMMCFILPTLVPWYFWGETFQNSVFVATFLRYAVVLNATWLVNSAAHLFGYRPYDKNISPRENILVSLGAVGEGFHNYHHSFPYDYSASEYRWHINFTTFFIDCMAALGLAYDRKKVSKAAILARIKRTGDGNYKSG
Sequence of UniProt O00584 (O00584 whole entry, looked up): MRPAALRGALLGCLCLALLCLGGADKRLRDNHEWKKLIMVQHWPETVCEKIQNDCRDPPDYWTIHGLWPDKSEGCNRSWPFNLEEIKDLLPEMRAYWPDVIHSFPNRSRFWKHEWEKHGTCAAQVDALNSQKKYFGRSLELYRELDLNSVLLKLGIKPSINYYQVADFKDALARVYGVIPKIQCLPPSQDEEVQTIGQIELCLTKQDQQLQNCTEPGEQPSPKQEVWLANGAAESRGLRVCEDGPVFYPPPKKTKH
Sequence of UniProt P51151 (P51151 whole entry, looked up): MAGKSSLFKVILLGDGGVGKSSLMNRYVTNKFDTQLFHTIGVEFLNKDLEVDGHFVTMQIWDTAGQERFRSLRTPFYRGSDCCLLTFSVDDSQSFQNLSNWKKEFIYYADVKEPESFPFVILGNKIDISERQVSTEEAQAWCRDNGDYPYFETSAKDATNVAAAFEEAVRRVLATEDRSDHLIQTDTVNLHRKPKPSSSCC

Target | log2 fold change
RNF185 (UniProt Q96GF1) | 0.006
RPS19 (UniProt P39019) | -0.197
ROCK1 (UniProt Q13464) | 0.032
SCAF8 isoform 2 (UniProt Q9UPN6) | 0.254
SACM1L (UniProt Q9NTJ5) | 0.064
SCPEP1 (UniProt Q9HB40) | -0.001
RPS21 (UniProt P63220) | 0.028
SFXN5 (UniProt Q8TD22) | -0.11
RBM4 (UniProt Q9BWF3) | -0.011
RNASET2 (UniProt O00584) | 0.063
SHCBP1 (UniProt Q8NEM2) | 0.138
RBM25 (UniProt P49756) | 0.005
SEPTIN5 (UniProt Q99719) | 0.014
RNPEP (UniProt Q9H4A4) | 0.047
SH3GLB2 (UniProt Q9NR46) | 0.029
SCD (UniProt O00767) | 0.012
SEH1L isoform 1 (UniProt Q96EE3) | -0.003
RAD50 isoform 2 (UniProt Q92878) | 0.061
RALGPS2 (UniProt Q86X27) | -0.093
SIRT2 (UniProt Q8IXJ6) | 0.105

Target | log2 fold change
SLC1A5 (UniProt Q15758) | -0.026
SDCBP (UniProt O00560) | -0.067
RTN4IP1 (UniProt Q8WWV3) | 0.999 (active)
RUFY1 (UniProt Q96T51) | 0.041
RAB9A (UniProt P51151) | 0.065
RAC3 (UniProt P60763) | 0.029
SLC12A5 (UniProt Q9H2X9) | 0.066
SH3GL1 (UniProt Q99961) | 0.118
RBM27 (UniProt Q9P2N5) | 0.049
RPS14 (UniProt P62263) | -0.238
RPS6KA2 isoform 2 (UniProt Q15349) | 0.087
RIOK3 (UniProt O14730) | -0.016
SIDT2 isoform 2 (UniProt Q8NBJ9) | 0.018
RRAS2 isoform 4 (UniProt P62070) | -0.062
RAB3IL1 (UniProt E9PK89) | -0.107
RAP2C (UniProt Q9Y3L5) | -0.012
RAD50, A0A494C0Y7 | 0.194
RNF220 (UniProt Q5VTB9) | 0.14
RIPK1 (UniProt Q13546) | 0.033
RPS13 (UniProt P62277) | -0.246
